# Pf growth 96h = P. falciparum growth inhibition at 96 hours | P. falciparum luciferase reporter growth, 96 h | Potency, µM (titrated, usually from 28.7 µM), inactives show top-dose activity change, negative = inhibition, hits mostly inhibitors | 6.9% of 320,000 active; also: potency is read from the fitted curve at half-maximal effect; % is scaled to controls: 0 for no effect and ±100 for the full control effect
#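 Luminescence readout: decreased luciferase signal marks inhibited growth of reporter-expressing P. falciparum in infected red cells (2% hematocrit, 0.05% parasitemia final), exposed to compound two generations (96 h, 37 C, 5% CO2).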
# CHX counter = counter-screen hit for Shiga toxin inhibitors, cycloheximide; 12% of 300,000 active; cell reporter, cycloheximide protein synthesis inhibition counterscreen; max response, %; in the data active = max response mostly above about 13%, no sharp cut-off; inactive = mostly below about 14%; also: read at 38.3 µM for the half of the compounds with a filed dose; 0% is about no effect
# Pf growth 48h = inhibits P. falciparum growth in the first generation, 48 h. P. falciparum luciferase growth in erythrocytes, 48 h. Potency, µM (highest dose often 28.7 µM), for inactives: top-dose activity change, negative = inhibition, usual class: inhibitors. 5.9% of 310,000 active; also: potency is read from the fitted curve at half-maximal effect; % is scaled to controls: 0 for no effect and ±100 for the full control effect
#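 First compound was added to culture medium, then infected red cells at 0.1% parasitemia and 2% hematocrit (final). After incubation at 37 C under 5% CO2, luciferase detection reagent was dispensed and light output recorded.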
# SARS PLpro yeast = SARS-CoV PLP inhibition in yeast; S. cerevisiae expressing SARS-CoV PLpro, growth rescue; 0.19% of 330,000 active; Potency, µM (series often up to 32.9 µM), for the others: at the highest dose activity, positive = growth rescue, most hits filed as activators; AID 485353; calls by dose curve; also: potency is read from the fitted curve at half-maximal effect; 0% is about no effect; nearly all actives have a fitted effect of over 55% in size
# AMA1 RON2 block = disrupts binding of P. falciparum AMA1 to RON2 | AlphaScreen AMA1-biotinylated RON2 peptide binding | 0.2% of 360,000 active | Potency, µM (doses to about 58.2 µM), inactives show top-dose activity change, negative = inhibition, hits mostly inhibitors;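 also: potency is read from the fitted curve at half-maximal effect; 0% = vehicle wells and -100% = peptide control; nearly all actives have a fitted effect of over 45% in size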
#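 AMA1 (3D7) with his tag at 25 nM final met compounds first, then biotinylated RON2 peptide at 25 nM; detection used donor plus acceptor beads, 10 µg/mL apiece, read by AlphaScreen after 30 min at room temperature.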
# Shiga inhibitor = inhibitors of Shiga toxin in Vero cells. Vero cells, Shiga toxin protein synthesis inhibition reporter. inhibition, % at 38.7 µM. 9.2% of 290,000 active. AID 2315; in the data active = inhibition mostly above about 28%, no sharp cut-off; inactive = mostly below about 43%; also: 0% is about no effect
# * marks the source's active call; other numbers are inactive results; ? = inconclusive; . = no result given; ! = not active in a repeat; [ ] = dose if it differs, or a comment. Rows were chosen to be rich in hits. Some 19% of all compounds tested hit in one or more screens of this group. Unless noted, calls follow the shape of the dose curve; as a rule, active = well fitted curve in the direction sought with a large enough effect; inconclusive = small, poorly fitted or top-dose-only effect, or another doubt; inactive = no such curve, though single readings can be large; an effect the other way counts as inactive or inconclusive.
SMILES,Pf growth 96h,CHX counter,Pf growth 48h,SARS PLpro yeast,AMA1 RON2 block,Shiga inhibitor
COc1ccc(/C=C2/NC(=O)CNC2=O)cc1,23%,5,10%,2%,-2%,42
O=C(Nc1ccccc1)Nc1nnc(-c2cccs2)s1,41%,29*,118%,11%,1%,25
COc1ccc(Cl)cc1NC(=O)c1ocnc1C,1µM*,-4,-2%,-7%,4%,-15
O=C(NCc1cccnc1)c1ccc(COc2ccccc2Cl)cc1,13%[5.75 µM],10,36%,0%,5%,63
Cc1ccc(C(=O)C(C)OC(=O)C2CC(=O)N(C3CCCCC3)C2)cc1 (stereo not drawn),?,2,7%,1%,-7%,32
O=C(Nc1ccccc1C(=O)Nc1ccc2c(c1)OCO2)c1cccs1,84%,17*,.,-10%,-19%,43
O=C(NCC1c2ccccc2CCN1C(=O)CN1C(=O)c2ccccc2C1=O)C1CCCCC1 (stereo not drawn),?,-1,11%,5%,4%,-17
Cc1ccc(S(=O)(=O)Nc2ccc3c(c2)nc(CCN2CCN(c4ccccn4)CC2)n3C)cc1,?,-4,?,-2%,-12%,1
COc1ccc(NC(=O)c2cc(-c3cc(Cl)ccc3OC)n[nH]2)c(C)c1,.,.,.,.,0%,.
CC(C)c1ccc(O)c(NC(=S)NC(=O)c2ccc3c(c2)OCO3)c1,?,53*,?,26%,92%,99*
COc1ccc(NC(=O)Nc2nnc(-c3cccs3)s2)cc1,55%,25*,-8%,3%,14%,61*
Cc1ccc(C)n1-c1ccc(C#N)cn1,-7%,2,49%,-1%,-15%,22
CC1CCCN(C(=O)COC(=O)C2=COCCO2)C1 (stereo not drawn),.,.,.,0%,-4%,.
CC1(C(=O)N/N=C/c2ccc([N+](=O)[O-])o2)CC1(Br)Br (stereo not drawn),10µM*,-4,?,0%,9%,13
Cc1ccc(C(=O)c2c(C)oc3c2C(=O)C(=O)c2ccccc2-3)cc1,?,18,?,-43%,-24%,4
CCOc1nc(-c2ccccc2)ccc1-c1noc(-c2ccncc2)n1,23%,2,-13%,2%,-2%,9
O=C(CCS(=O)(=O)c1ccc(F)cc1)N1CCOCC1,8%,14*,49%,-2%,7%,46*
Cn1c(N)c(C(=O)COC(=O)c2ccc([N+](=O)[O-])o2)c(=O)n(C)c1=O,2%,6,-11%,-3%,-8%,1
CNC(=O)c1cc2cc(Br)ccc2s1,?,28,72%,-3%,-1%,23
Cc1cccc(NS(=O)(=O)c2ccc(C(=O)N3CC(C)OC(C)C3)cc2)c1C (stereo not drawn),-10%,.,-25%,5%,2%,.
COc1cc(/C=C(/C#N)c2ccccc2F)ccc1OCc1ccccc1,-4%,34*,12µM*,18%,14%,53*
N#CC1=C(N)Oc2n[nH]c(-c3cccs3)c2C1c1ccncc1 (stereo not drawn),?,8,-11%,1%,2%,18
COCCNC(=O)C1CCCN(C(=O)c2ccc3ccccc3n2)CC1 (stereo not drawn),.,.,.,.,4%,.
COc1ccc(-c2noc(CCC(=O)Nc3ccc(C)c(C)c3)n2)cc1,.,15*,-13%,2%,16%,34
O=C(COc1cccc(F)c1)Nc1nc(-c2cccnc2)cs1,?,.,?,-2%,33%,.
SMILES,Pf growth 96h,CHX counter,Pf growth 48h,SARS PLpro yeast,AMA1 RON2 block,Shiga inhibitor
CCOC(=O)N1CCC(Nc2c(-c3ccc(C)c(C)c3)c(=O)c2=O)CC1,0.52µM*,6,-7%,-3%,1%,-9
O=C(CSc1nnc(-c2ccc(F)cc2)o1)c1ccc2c(c1)OCCO2,.,18*,20%,-3%,0%,10
Cn1c(COc2ccccc2Br)nc2ccccc21,?,44*,149%,-4%,-2%,56*
O=[N+]([O-])c1ccc(O)c(-c2cc(C(F)(F)F)nc(-c3ccccc3)n2)c1,22%,-2,0.37µM*,-5%,-2%,27
CC1=CC(C)(C)Nc2ccc(OC(=O)CN3C(=O)c4cccc5cccc(c45)C3=O)cc21,?,10,7.4µM*,-7%,?,56
Nn1c(SCc2ccccc2F)nnc1-c1cccnc1,124%,40*,112%,2%,2%,75*
O=C(NCC(c1ccco1)N1CCN(c2ccccc2F)CC1)C(=O)NC1CC1 (stereo not drawn),8%,.,-1%,1%,0%,.
COc1ccc(OCc2nn[nH]n2)cc1,?,1,48%,16%,-2%,19
COc1ccc(-c2nc(NC(=O)Cn3c(=O)oc4ccccc43)sc2C)cc1,?,-2,-14%,-52%,-4%,-4
CC(C)(C)c1csc(Sc2ncccc2[N+](=O)[O-])n1,-4%,7,?,-1%,-21%,24
NC(=O)CC(NC(=O)Cc1ccc(Br)cc1)c1ccc(NCCN2CCCCC2)c([N+](=O)[O-])c1 (stereo not drawn),0.01µM*,2,29%,-6%,-1%,1
CC(=O)Nc1ccc(OCCOc2ccc(/C=C3\C(=N)N4N=C(C)SC4=NC3=O)cc2)cc1,17%,-2,14%,0%,8%,7
O=C(c1ccc(COCC(F)(F)F)cc1)N1CCN(c2ccccn2)CC1,?,35*,31%,-1%,-7%,46*
O=C(c1cc2ccccc2oc1=O)N(Cc1ccc(F)cc1)C1CCS(=O)(=O)C1 (stereo not drawn),26%,64*,8%,2%,-6%,130*
CCSc1nnc(-c2cccc(S(=O)(=O)N(CC)CC)c2)n1Cc1ccccc1,17%,-1,15µM*,6%,17%,-21
COC(=O)c1ccc(CSCc2ccc(C#N)cc2)cc1,12%,43*,5%,0%,.,75*
Cc1c(NC(=O)OCCNC(=O)COc2c(Cl)cccc2Cl)sc(=S)n1C,9.3µM*,4,?,5%,37%,-5
O=C(O)c1ccc(CCN2CCN(CC=Cc3ccc(Cl)cc3)CC2)cc1,.,5,.,.,.,-7
COc1cc(C(=O)N/N=C/c2sc(N3CCOCC3)nc2-c2ccccc2)cc(OC)c1OC,-1%,-4,18%,4%,20%,20
CSc1ccc(/C=N/NC(=O)c2sccc2C)cc1,468%,46*,325%,-27%,34%,64*
CC(CC(=O)N1CCc2ccccc21)n1cccn1 (stereo not drawn),?,27*,26%,0%,-3%,25
COc1ccc(NC(=O)CCc2nc(-c3ccc(C)cc3)no2)cc1Cl,.,18,36%,5%,4%,55
COc1cc2[nH]c3c(N4CCN(c5ccc(Cl)cc5)CC4)ncnc3c2cc1OC,?,0,4.1µM*,-7%,-13%,-7
Cc1ccc(F)c(S(=O)(=O)NC(=O)C2(C)CCN2C(=O)Cc2ccccc2)c1 (stereo not drawn),.,.,.,.,6%,.
CC(C)c1cc(NCC2CCCO2)n2c(nc3ccccc32)c1C#N (stereo not drawn),.,1,6.6µM*,-8%,7%,-9
CNC(=O)CN(Cc1ccccc1)S(=O)(=O)c1ccc(Cl)cc1,?,-3,3%,4%,4%,-2
